15 molecules from PubChem BioAssay (EPA / NIEHS) can be followed below.

The structures appear in SMILES notation. Several values for one entry are separate records, joined by “and”; a condition that tells them apart may be missing. Equal values may be shown once. A structure can be active in one record and inactive in another. Activity calls are given as the source filed them. The calls were made as follows: active = hit-call score of the fitted dose curve at least 0.9, where 1 is the maximum; inactive = score below 0.9.

The nature of the assay: CCTE_Shafer_MEA_dev_spike_duration_mean: CCTE's Neural Network Formation Assay for Mean Spike Duration, Shafer Lab (AID 2284051).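 As to AC50: potency for a decrease in mean network spike duration versus DMSO.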 The protocol: CCTE_Shafer_MEA_dev assay is conducted using Axion Biosystems 48 well microelectrode array (MEA) plates and Maestro recording system. Each well of the MEA plate contains a grid of 16 microelectrodes embedded in the culture surface. Electrically active cells, such as neurons, can be cultured over the electrodes, and electrical activity in these cells can be recorded extracellularly. The spontaneous firing of neurons is captured from each electrode on a microsecond timescale providing both temporally and spatially precise data. […] The CCTE_Shafer_MEA_dev assay uses primary cultures of rat cortical neurons. Recordings are made on days post-plating 5, 7, 9 and 12. As these cultures mature over time, neural networks develop functional activity and form cohesive networks in which electrical activity can be highly coordinated. CCTE_Shafer_MEA_dev_spike_duration_mean is 1 of 19 assay components of the CCTE_Shafer_MEA_dev assay. It measures the average duration of network spikes (temporally-clustered groups of action potential firing across multiple electrodes) during a recording in a microelectrode array (MEA) using Axion Biosystems Maestro 768 channel amplifier with the AxIS adaptive spike detector. To collapse across multiple recordings made on days post-plating 5, 7, 9 and 12, the trapezoidal area-under-the-curve of the component is calculated.Data from the assay component CCTE_Shafer_MEA_dev_spike_duration_mean was analyzed into 1 assay endpoint. This assay endpoint, CCTE_Shafer_MEA_dev_spike_duration_mean, was analyzed in the negative analysis fitting direction relative to DMSO as the negative control and baseline of activity. Using a type of functional reporter, gain or loss-of-signal activity can be used to understand electrical activity.
On the day prior to culture, each well was coated thoroughly with 150 uL of 0.05% polyethyleneimine (PEI, Sigma Cat P3143) in 50 mM HEPES (Sigma Cat H7523) at a pH of 8. The plate was incubated at 37C for one hour. PEI was rinsed out with 500 uL of sterile water three times. Plates were stored at 4C until the day of culture. This culture was plated at a seeding density of 1.5 x 10^5 cells/well on a 48-well MEA plate, prepared as described above. Cells were administered via a 25 uL media/laminin ([…]; Sigma Cat L2020-1MG) drop directly onto the microelectrode array, as adding the cells with the laminin results in better attachment than pre-coating with laminin. After 2 hours, an additional 475 uL of cortical media was added and the cells returned to the incubator. Exposure starts at day 0 of plating and is continued over twelve days of network development until the experiment is terminated. Cells are fed with fresh medium on DIV 5 and 9, following the recordings on those days. The entire volume of media in the well is exchanged and any vehicle or compound treatment is renewed. Complete details are found in OP-NHEERL/ISTD/SBB/TJS/2015-03-r0 (available on request, email shafer.tim@epa.gov). Measurement of the electrical activity is non-invasive, and recordings can be made from the same plate over multiple different days of the culture. In cortical neurons, this allows for the measurement of extracellular action potentials over the period during which networks form in the MEA plate.
With `CCC(C)(C)C(=O)OC1=C(c2ccc(Cl)cc2Cl)C(=O)OC12CCCCC2`, the result was inactive.

As to `CC1(C)C(C=C(Cl)Cl)C1C(=O)OC(C#N)c1ccc(F)c(Oc2ccccc2)c1` (centres undefined), the AC50 is 5.46 µM (active) and 10.2 µM (active) and 8.39 µM (active).

As to `ClC1C(Cl)C(Cl)C(Cl)C(Cl)C1Cl` (centres undefined), the result was inactive.

Turning to `COP(=O)(OC)OC=C(Cl)Cl`, the AC50 is 1.45 µM (active) and the call was inactive.

For `CNC(=O)CSP(=S)(OC)OC`, the AC50 is 50 µM (active) and the molecule was called inactive.

Take `COP(=S)(OC)Oc1ccc([N+](=O)[O-])cc1`: the outcome was inactive.

With `CC1(c2ccc(Oc3ccccc3)cc2)OC(=O)N(Nc2ccccc2)C1=O` (centres undefined), the AC50 was 3.17 µM (active).

Regarding `CC(C)N(C(=O)COc1nnc(C(F)(F)F)s1)c1ccc(F)cc1`, the AC50 was 24.5 µM (active) and the molecule was classed as inactive.

As for `O=C(O)COc1ccc(Cl)cc1Cl`, the outcome was inactive.

`O=[N+]([O-])/N=C1\NCCN1Cc1ccc(Cl)nc1`: the molecule was classed as inactive.

For `O=S(=O)(O)C(F)(F)C(F)(F)C(F)(F)C(F)(F)C(F)(F)C(F)(F)C(F)(F)C(F)(F)F`, the AC50 was 50 µM (active) and the molecule was classed as inactive.

On to `Oc1cc(Cl)ccc1Oc1ccc(Cl)cc1Cl`, for which the AC50 was 10 µM (active).

Turning to `O=S1OCC2C(CO1)C1(Cl)C(Cl)=C(Cl)C2(Cl)C1(Cl)Cl` (centres undefined), the AC50 was 8.4 µM (active).

Consider `CC[C@H](C)[C@H]1O[C@]2(C=C[C@@H]1C)C[C@@H]1C[C@@H](C/C=C(\C)[C@@H](O[C@H]3C[C@H](OC)[C@@H](O[C@H]4C[C@H](OC)[C@@H](O)[C@H](C)O4)[C@H](C)O3)[C@@H](C)/C=C/C=C3\CO[C@@H]4[C@H](O)C(C)=C[C@@H](C(=O)O1)[C@]34O)O2` (tested in a mixture with another compound), for which the AC50 is 3.01 nM (active) and 0.926 nM (active).

`O=C(O)C(F)(F)C(F)(F)C(F)(F)C(F)(F)C(F)(F)C(F)(F)C(F)(F)F`: the result was inactive.

Usually AC50 stands for the concentration at which the activity in the assay is half-maximal.
